Bioassay records deposited in PubChem BioAssay by several laboratories.
Hits are enriched below; roughly 3.8% of the tested compounds scored in any of these assays.
ADAM17 inh = ADAM17 inhibition, QFRET primary screen; recombinant ADAM17, EDANS/DABCYL FRET peptide cleavage; 0.83% of 370,000 active; AID 720648; P78536; inhibition, % at 6.95 µM;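 active means inhibition above the mean of compounds lying between control limits plus 3 SD, set per campaign, cut at about 8.5% in these data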;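 further: 0% = DMSO-only wells as the low control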
ADAM10 inh = inhibitors of human ADAM10. recombinant ADAM10, EDANS/DABCYL FRET peptide cleavage, 3 h. inhibition, % at 7 µM. 0.62% of 370,000 active. AID 720582;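 active means inhibition above a per-campaign cutoff equal to the mean of compounds falling between control-based bounds plus 3 SD, cut at about 20% in these data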;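 further: 0% = DMSO wells while the 100% control is not disclosed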
proKLK7 act = activators of human kallikrein-7 zymogen. activation, % at 7 µM. purified proKLK7, EDANS-DABCYL substrate fluorescence; 100% is mature enzyme control, 0% vehicle. 0.9% of 370,000 active. AID 652039;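 active means activation above the mean of all tested compounds plus 3 SD, computed per campaign excluding outliers beyond control limits, cut at about 13% in these data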
Target sequence (P49862 whole entry, looked up): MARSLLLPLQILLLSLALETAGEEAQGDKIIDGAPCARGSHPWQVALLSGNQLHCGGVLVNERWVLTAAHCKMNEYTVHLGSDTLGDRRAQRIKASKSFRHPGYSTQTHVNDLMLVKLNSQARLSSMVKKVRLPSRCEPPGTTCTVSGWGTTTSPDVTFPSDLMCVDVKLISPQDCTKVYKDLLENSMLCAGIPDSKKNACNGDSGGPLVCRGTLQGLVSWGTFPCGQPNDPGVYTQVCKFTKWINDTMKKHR
FGF22 binding = FGF22 (human) thermal shift binding; Q9HCT0; recombinant FGF22 thermal shift, SYPRO orange fluorescence; percent of sucrose octasulfate shift, DMSO zero; activity (Tm shift, normalised), % at 9.99 µM; 1.5% of 340,000 active;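 active means mean Tm shift, scaled 0 neutral to 100 positive control, at about 1.3% or above, every replicate too, limit read from the data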
Target sequence (Q9HCT0 whole entry, looked up): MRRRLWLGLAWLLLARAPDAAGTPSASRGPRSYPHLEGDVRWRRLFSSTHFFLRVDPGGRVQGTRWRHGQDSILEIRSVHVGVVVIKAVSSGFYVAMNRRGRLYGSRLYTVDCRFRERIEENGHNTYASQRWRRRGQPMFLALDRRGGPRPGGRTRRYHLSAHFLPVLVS
Ecoli rRNA inh = inhibitors of bacterial rRNA selective over humanized ribosomes | GFP signal change (wild-type ribosome), % (no concentration beside the values) | AID 720706 | 1.6% of 350,000 active | E. coli WT GFP vs humanized-ribosome RFP mutants, fluorescence, 24 h; active compounds read low; DMSO median 0, no signal -100;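 active means significant combined selectivity score with lowered wild-type GFP, culture density cut under 30%, mutant RFP and density less affected; inactive means any of these conditions unmet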
proKLK7 act conf = confirmation of human kallikrein-7 zymogen activators; activation, % at 7 µM; 68% of 3,200 active; purified proKLK7, EDANS-DABCYL substrate fluorescence; scaled: vehicle 0, mature enzyme 100; shares compounds with proKLK7 act;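 active means activation, as change over the incubation, above the mean of all tested compounds plus 3 SD, cut at about 13% in these data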
EDANS-DABCYL int = optically interferes with EDANS-DABCYL signal, flagging KLK7 hits | shares compounds with proKLK7 act | EDANS-DABCYL substrate fluorescence interference, no enzyme, 4 h; solvent 0%, active enzyme control 100% | activation, % at 7 µM | 80% of 3,200 active | AID 686952;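 active means activation above the all-compound mean plus 3 SD, ignoring values outside control-based bounds, cut at about 4.8% in these data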;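 further: value is the 4 h activation minus the activation read at time zero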
EDANS interf = counter-screen for kallikrein-7 activators: EDANS-DABCYL interference, dose response; EC50, µM; shares compounds with proKLK7 act; EDANS-DABCYL peptide fluorescence interference, no enzyme; AID 720493; 20% of 250 active;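 active means compounds that raise the fluorescence signal in this interference counterscreen, with EC50 at or below 10 µM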;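 further: intact quenched peptide substrate alone read at 355 nm excitation and 520 nm emission; signal is fluorescence gain from T0 to T4 after four hours at room temperature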
* hit, by the source's call.

NC(=O)NC(=O)COC(=O)c1ccc(Cl)c(S(=O)(=O)N(Cc2ccccc2)c2ccc(Cl)cc2)c1 was read as ADAM17 inh 3, ADAM10 inh 14 and proKLK7 act 0.
`Cc1cc(C)cc(C(=O)N(C)C2CCCN(Cc3ccccc3F)C2)c1` (stereo unspecified) gave ADAM17 inh 0, ADAM10 inh 16, proKLK7 act 0, FGF22 binding 0 and Ecoli rRNA inh -14.
`CCN(CC)CCn1nc(C)nc1-c1ccccc1O` gave ADAM17 inh 2, ADAM10 inh -7 and proKLK7 act -1.
For COc1cc2cc(C(c3nnnn3C(C)(C)C)N3CCc4ccccc4C3)c(=O)[nH]c2cc1OC (stereo unspecified) the results were ADAM17 inh -135, ADAM10 inh -392, proKLK7 act 25*, proKLK7 act conf 5 and EDANS-DABCYL int 2.
`CC(c1nc2ccccc2[nH]1)n1c(=O)c(-c2cccs2)nc2ccccc21` (stereo unspecified) gave ADAM17 inh -123, ADAM10 inh -378, proKLK7 act 190*, FGF22 binding 0, Ecoli rRNA inh 5, proKLK7 act conf 22*, EDANS-DABCYL int -25 and EDANS interf 7.5*.
`COc1cccc(NC(=O)N2C[C@H](O)COC[C@H]3O[C@@H](CC(=O)NCc4ccccc4F)CC[C@@H]32)c1` gave FGF22 binding 0 and Ecoli rRNA inh 4.
O=C1NC(c2ccco2)Nc2ccccc21 (stereo unspecified) was read as ADAM17 inh -306, ADAM10 inh inactive, proKLK7 act 16*, proKLK7 act conf 17* and EDANS-DABCYL int 18*.
Screening CCC(C)(C)n1nnnc1CN(Cc1cc2cc(OC)c(OC)cc2[nH]c1=O)C1CCCC1 returned ADAM17 inh -115, ADAM10 inh -375, proKLK7 act 16*, proKLK7 act conf -12 and EDANS-DABCYL int -8.
`COc1ccc(CC(C#N)(CO)c2nc3ccccc3[nH]2)cc1` (stereo unspecified) gave ADAM17 inh 1, ADAM10 inh -4 and proKLK7 act 0.
`Cc1ccc(-c2c(NC(=O)C3CC3)nc3ncccn23)cc1` gave ADAM17 inh -327, ADAM10 inh inactive, proKLK7 act 23*, proKLK7 act conf 30* and EDANS-DABCYL int 35*.
Screening CCCNC(=O)Nc1ccc2c(c1)C(=O)N(C)[C@@H]1CC[C@H](CC(=O)OC)O[C@@H]1CO2 returned FGF22 binding 0 and Ecoli rRNA inh -2.
Screening CNc1ccccc1C(=O)OCC(=O)N(CCOC)c1c(N)n(CC(C)C)c(=O)[nH]c1=O returned ADAM17 inh -411, ADAM10 inh inactive, proKLK7 act 20*, FGF22 binding 0, Ecoli rRNA inh 3, proKLK7 act conf 18* and EDANS-DABCYL int 16*.
Screening CCCc1cn(CC[C@H]2CC[C@@H](NC(=O)C3CCCC3)[C@@H](CO)O2)nn1 returned FGF22 binding 0 and Ecoli rRNA inh 4.
For O=C(CN1c2cccc3cccc(c23)S1(=O)=O)N1CCCCC1 the results were ADAM17 inh -80, ADAM10 inh -295, proKLK7 act 15*, FGF22 binding 0, Ecoli rRNA inh 4, proKLK7 act conf 12 and EDANS-DABCYL int 13*.
